These molecules were tested on MDA-MB-231 (assay: relative cell viability, compound + RSL3, vs DMSO (fraction of DMSO control); higher = less growth inhibition). Conditions: 72 h.
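Also: breast cancer cell viability read out with the CCK-8 kit after co-treatment of each compound with the ferroptosis inducer RSL3.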

Row | SMILES | relative cell viability
1 | Cc1c(C(=O)NN2CCCCC2)nn(-c2ccc(Cl)cc2Cl)c1-c1ccc(Cl)cc1 [Rimonabant] + COC(=O)c1ccc([C@H]2c3[nH]c4ccccc4c3C[C@H](C(=O)OC)N2C(=O)CCl)cc1 [RSL3] | 0.216
2 | C[C@@H](Nc1nc(N[C@H](C)C(F)(F)F)nc(-c2cccc(Cl)n2)n1)C(F)(F)F [Vorasidenib] + COC(=O)c1ccc([C@H]2c3[nH]c4ccccc4c3C[C@H](C(=O)OC)N2C(=O)CCl)cc1 [RSL3] | 0.595
3 | Cc1cnc(C(=O)NCCc2ccc(S(=O)(=O)NC(=O)NC3CCCCC3)cc2)cn1 [Glipizide] + COC(=O)c1ccc([C@H]2c3[nH]c4ccccc4c3C[C@H](C(=O)OC)N2C(=O)CCl)cc1 [RSL3] | 0.484
4 | Cc1c(C)c2c(c(C)c1O)CCC(C)(COc1ccc(CC3SC(=O)NC3=O)cc1)O2 (configuration not stated) [Troglitazone] + COC(=O)c1ccc([C@H]2c3[nH]c4ccccc4c3C[C@H](C(=O)OC)N2C(=O)CCl)cc1 [RSL3] | 0.686
5 | COc1cc(C(C)=O)ccc1O [Acetovanillone] + COC(=O)c1ccc([C@H]2c3[nH]c4ccccc4c3C[C@H](C(=O)OC)N2C(=O)CCl)cc1 [RSL3] | 0.594
6 | CCCc1cc(-c2nc(-c3ccc(C)cc3)cs2)ccn1 [Fatostatin] + COC(=O)c1ccc([C@H]2c3[nH]c4ccccc4c3C[C@H](C(=O)OC)N2C(=O)CCl)cc1 [RSL3] | 0.715
7 | O=C(c1ccc(NS(=O)(=O)c2cccc3cccnc23)cc1)N1CCN(CC2CC2)CC1 [Mitapivat] + COC(=O)c1ccc([C@H]2c3[nH]c4ccccc4c3C[C@H](C(=O)OC)N2C(=O)CCl)cc1 [RSL3] | 0.654

Reference: the supplement of paper PMC9492666
